# Source: PubChem BioAssay (EPA / NIEHS)
# Some compounds were tested as several samples or in several runs, with calls that do not always agree. The source made the active and inactive calls. How the source made its calls: active means hit-call score of the fitted dose curve at least 0.9, where 1 is the maximum; inactive means score below 0.9.
# Assay: ATG_NRF2_ARE_CIS: Attagene CIS-FACTORIAL HepG2 Assay for human Nuclear Factor Erythroid 2 Related Factor 2 (NFR2) response to Antioxidant Response Elements (ARE) (AID 2282992)
# Settings: HepG2 Attagene ARE/NRF2 reporter, transcription factor activity; actives raise or lower the signal
# Method: ATG_CIS is a cell-based, multiplexed-readout assay that uses HepG2, a human liver cell line, with measurements taken at 24 hours after chemical dosing in a 24-well plate.ATG_NRF2_ARE_CIS is one of 52 assay component(s) measured or calculated from the ATG_CIS assay. It is designed to make measurements of mRNA induction, a form of inducible reporter, as detected with fluorescence intensity signals by Reverse transcription polymerase chain reaction (RT-PCR) and Capillary electrophoresis technology.Data from the assay component ATG_NRF2_ARE_CIS was analyzed into 1 assay endpoint. This assay endpoint, ATG_NRF2_ARE_CIS, was analyzed with bidirectional fitting relative to DMSO as the negative control and baseline of activity. Using a type of inducible reporter, measures of mRNA for gain or loss-of-signal activity can be used to understand the reporter gene at the transcription factor-level as they relate to the gene NFE2L2. Furthermore, this assay endpoint can be referred to as a primary readout, because this assay has produced multiple assay endpoints where this one serves a reporter gene function. To generalize the intended target to other relatable targets, this assay endpoint is annotated to the dna binding intended target family, where the subfamily is basic leucine zipper.
# Human liver HepG2 cells are transiently transfected with multiple reporter transcription units (MRTUs) in 6-well plates using FuGene 6 reagent (Roche; 3 ml FuGene/1 mg DNA). The MRTU constructs are regulated by a cis-regulating element (promoter). […] A major difference between the CIS and TRANS system is that in CIS activities of endogenous TFs are measured, whereas the TRANS assay evaluates changes in activities of exogenous, chimeric NR-Gal4 proteins. […] At the end of 24 hour incubation, total RNA was isolated using TriZol reagent (Invitrogen). The isolated RNA is then reverse-transcribed using oligo(dT) primer and Mo-MLV reverse transcriptase (Invitrogen) with DNAse I (Ambion) treatment for 30 min. The one-tenth of the produced cDNA was amplified by PCR using Taq DNA polymerase (Invitrogen) and two reporter sequence-specific primers. The PCR products were fluorescently labeled by primer extension with 6-arboxyfluorescein (6-FAM) 5'-labeled reporter sequence-specific primer (2 min at 95 C, 20 s at 68 C and 10 min at 72 C) and these products were digested with 5U of HpaI (New England Biolabs) for 2h at 37 C. The fragments were purified using Qiaquick PCR columns (Qiagen), analyzed on an ABI 3130xL genetic analyzer (Applied Biosystems) with peak positions identified by using a set of X-rhodamine (ROX)-labeled MapMarker1000 molecular weight standards (BioVentures). The raw capillary electrophoresis data was processed using Attagraph software (Attagene).
SMILES,outcome,AC50
NC1CCCCC1,inactive,–
NCCOCCOCCN,inactive,–
O=C1c2c(O)cccc2Cc2cccc(O)c21,inactive,–
COc1ccc(OC(F)(F)F)cc1CN[C@H]1CCCN[C@H]1c1ccccc1,–,11 µM (active)
CC(=O)OC1CC(C)OC(C)O1 (stereo not given),–,68.9 µM (active)
O=C(O)c1cccnc1,inactive,–
CCCC[C@H]1CN(CC2CCOCC2)C(=O)OC12CCN(C1(C)CCN(C(=O)c3c(C)ncnc3C)CC1)CC2,inactive,–
Cc1ccc(-c2cc(C(F)(F)F)nn2-c2ccc(S(N)(=O)=O)cc2)cc1,–,5.72 µM (active)
O=C(O)CN(CC(=O)O)CC(=O)O,inactive,–
CCCCCCC(CCCCCCCCCCC(=O)OCC(COC(C)=O)OC(C)=O)OC(C)=O (stereo not given),inactive,–
COc1ccc(C(=O)Nc2nc3ccccc3c(NCc3ccccc3)c2C#N)cc1,–,0.952 µM (active)
CCCC(=O)O,inactive,–
C/C=C/C=C/C(=O)O,inactive,–
O=C1CCCCC1,inactive,–
CS(=O)(=O)c1ccc([C@@H](C[C@H]2CCC(=O)C2)C(=O)Nc2cnccn2)cc1Cl,–,48.9 µM (active)
CC1=C(C)S(=O)(=O)CCS1(=O)=O,–,17.8 µM (active)
CCCCCCCCCC[N+](C)(C)[O-],inactive,–
CC(=O)S[C@H](C(=O)N[C@H]1Cc2ccccc2[C@H]2CCC[C@@H](C(=O)O)N2C1=O)C(C)C,inactive,–
CC(=O)CC(c1ccccc1)c1c(O)c2ccccc2oc1=O (stereo not given),inactive,27 µM (active)

SMILES,outcome,AC50
O=C1O[C@H]([C@H](O)CO)C(O)=C1O,inactive,–
CC(=O)O[C@]1(C(C)=O)CC[C@H]2[C@@H]3C=C(Cl)C4=CC(=O)[C@@H]5C[C@@H]5[C@]4(C)[C@H]3CC[C@@]21C,inactive,48.4 µM (active) [middle of 4 runs]
CC(=O)[C@@]1(O)CC[C@H]2[C@@H]3CCC4=CC(=O)CC[C@]4(C)[C@H]3CC[C@@]21C,inactive,–
CC1(C)C(=O)NC(=O)N1CO,inactive,–
C/C=C/c1ccc(OC)cc1,inactive,–
CCCCc1nc2cccnc2n1Cc1ccc(-c2ccccc2-c2nnn[nH]2)cc1,–,100 µM (active)
Nc1nc(Cl)nc2c1ncn2[C@H]1C[C@H](O)[C@@H](CO)O1,inactive,–
CCCCC(CC)COP(=O)(OCC(CC)CCCC)OCC(CC)CCCC (stereo not given),inactive,–
CCCCCCCC(=O)OC,inactive,–
CC(C)(C)c1ccccc1,inactive,–
CC(COCC(C)OC(=O)c1ccccc1)OC(=O)c1ccccc1 (stereo not given),inactive,–
CCC(C)N(C)C(=O)c1cc2ccccc2c(-c2ccccc2Cl)n1 (stereo not given),–,16.8 µM (active)
CSc1ccc(Oc2ccc(S(N)(=O)=O)cc2CN(C)C)cc1C,inactive,–
CCOCCOCCO,inactive,–
NC=O,inactive,–
O=C(O)c1[nH]n(-c2ccc(S(=O)(=O)O)cc2)c(=O)c1N=Nc1ccc(S(=O)(=O)O)cc1,inactive,–
O=C(N[C@@H](c1ccccc1)[C@@H]1CCCCN1)c1cccc(C(F)(F)F)c1Cl,–,9.19 µM (active)
O=C(Oc1ccccc1)c1cccc(C(=O)Oc2ccccc2)c1,inactive,–
Nc1nc(=S)c2[nH]cnc2[nH]1,–,2.69 µM (active)
